Results on seven compounds are retold here after PubChem BioAssay (NCATS).

A short description of test [1]: Cell Viability - Jurkat (AID 426;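 active = dose-dependent loss of cell ATP signal giving a full or clear fitted curve, ranked by lower potency value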;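 also: potency is read from the fitted curve at half-maximal effect; cells exposed to compound for 40 hours at 37 °C before ATP read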). To be noted: qHTS. In short, it runs like this: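 Cytotoxicity was scored as loss of cellular ATP, measured by luciferase-based luminescence, in Jurkat clone E6-1 cells after 40 h compound treatment; tamoxifen and doxorubicin served as positive controls.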
On the technique in general: Quantitative high-throughput screening tests each substance at several concentrations.

Test [2] addresses Mitogen-activated protein kinase 10 (Mus musculus) (UniProt Q61831). Nature of the test: JNK3 AlphaScreen Assay (AID 530; active = well fitted curve in either direction with a large enough effect, not every such curve was filed as active;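 also: kinase came from lysate of stimulated human HepG2 cells; % is scaled to controls: 0 for no effect and ±100 for the full control effect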). The note with it: JNK3 lysate, c-Jun phosphorylation; series mostly up to 57.1 µM. The method, boiled down: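 Biotinylated GST-cJun(1-79) served as substrate for JNK3 in HepG2 lysates stimulated with IL-1beta and TNF-alpha. ATP was 10 uM final, pH 7.6. Ser73 phosphorylation was quantified by AlphaScreen (680 nm excitation).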
Background: In Alpha technology, singlet oxygen from a donor bead excites a nearby acceptor bead.

Test [3] in a line: Cell Viability - NIH 3T3 (AID 541).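 Also: cells exposed to compound for 40 hours; nearly all actives have a fitted effect of over 25% in size.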 Also: potency is read from the fitted curve at half-maximal effect.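 As to activity change, negative = cytotoxicity: plate controls were DMSO alone for no effect and tamoxifen positive control for full effect.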 The note with it: NIH 3T3 cell viability, qHTS; activity change, negative = cytotoxicity: at 92.2 µM (top of the series). The method, boiled down: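 In this cytotoxicity screen, acute toxicity is scored as an ATP drop measured by CellTiter-Glo in NIH 3T3 fibroblasts following a 40 hr, 37 °C incubation with compound.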
Test [4] is described as follows: Cell Viability - LYMP2-024 (AID 988).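 Also: cells exposed to compound for 24 hr at 37 °C; plate controls were DMSO only for no effect and 92 µM tetraoctylammonium bromide for full effect; nearly all actives have a fitted effect of over 60% in size.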 To be noted: LYMP2-024 lymphoblastoid cell viability; series mostly up to 92.2 µM. The method, boiled down: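 Cells at 2500 per well received compound for 24 hr after a 5 hr settling period. Viability was scored by CellTiter-Glo luminescence, with AC50 from Hill fits.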
In test [5] the target is Estrogen receptor (Homo sapiens) (UniProt P03372). As to the kind of experiment: qHTS assay for small molecule antagonists of estrogen receptor alpha signaling (AID 588513; active = well fitted curve in the direction sought with a large enough effect in the signal ratio, with a control signal flat, not every such curve was filed as active; the % refers to the signal ratio; also: % is scaled to controls: 0 for no effect and ±100 for the full control effect). To be noted: ER-alpha-UAS-bla HEK293, beta-lactamase ratio, antagonist mode; series mostly up to 76.9 µM. In short, it runs like this: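 ER-alpha-UAS-bla GripTite HEK 293 cells in medium with 2% charcoal/dextran-treated FBS were preincubated 4 h at 37 C, dosed with compound (1:2 titration), stimulated with 0.5nM 17-beta-estradiol for 18 h, then read by CCF4 beta-lactamase fluorescence.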

Test [6] concerns the target Peroxisome proliferator-activated receptor gamma (Homo sapiens) (UniProt P37231). Nature of the test: qHTS assay for small molecule agonists of peroxisome proliferator-activated receptor gamma signaling (AID 588536; active = well fitted curve in the direction sought with a large enough effect in the signal ratio, with a control signal flat, not every such curve was filed as active; the % refers to the signal ratio;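 also: 0% = DMSO basal wells and 100% = rosiglitazone at 2 µM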). To be noted: HEK293 PPARg-UAS-bla, beta-lactamase ratio, 16 h, percent of rosiglitazone response, DMSO as zero; series mostly up to 76.7 µM. The method, boiled down:
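Using GeneBLAzer HEK293 cells, response was quantified by CCF4 fluorescence and normalized between basal DMSO (0%) and rosiglitazone 2 uM (100%); curves yielded half-maximal stimulation concentration and efficacy.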

Test [7] concerns the target Vitamin D3 receptor (Homo sapiens) (UniProt P11473). As to the kind of experiment: qHTS assay for small molecule agonists of vitamin D receptor signaling (AID 588543; calls by dose curve;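 also: 0% = DMSO basal and 100% = reference agonist control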). The note with it: HEK293T VDR-UAS-bla, beta-lactamase ratio, 16 h; series mostly up to 76.8 µM. The method, boiled down: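 GeneBLAzer VDR-UAS-bla HEK293T cells in 2% charcoal-stripped FBS medium were dosed with compound titrations for 16 h at 37 °C; CCF4 β-lactamase readout (405 nm ex, 460/530 nm em). EC50 and efficacy from Hill fits, normalized to 50 nM calcitriol (100%) and DMSO (0%).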

A short description of test [8]: qHTS assay for small molecule disruptors of the mitochondrial membrane potential - 5 hr assay (AID 651755; calls by dose curve; also: nearly all actives have a fitted effect of over 40% in size; also: potency is read from the fitted curve at half-maximal effect). To be noted: JC-1-type ratio dye; series mostly up to 92.2 µM. The method, boiled down:
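Seed HepG2 overnight, add compound, incubate 5 hr at 37C and 5% CO2, stain 30 min with Mito-MPS, then measure monomer (490/535 nm) and aggregate (540/590 nm) fluorescence.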

Test [9] addresses Tumor necrosis factor (Homo sapiens) (UniProt P01375). As to the kind of experiment: qHTS assay to identify small molecules that stimulate Tumor Necrosis Factor-alpha (TNF-alpha) secretion (AID 651757; active = well fitted curve in the direction sought with a large enough effect in the signal ratio; the % refers to the signal ratio; also: 0% is about no effect). To be noted: Human cells, HTRF 665/615 ratio; series mostly up to 92.2 µM. In short, it runs like this: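 Using 3000 THP-1 cells per well, compounds and controls were applied for 17 hrs at 37 C. Detection followed with two labeled anti-TNF-alpha antibodies (cryptate donor, XL665 acceptor) for 3 hr at room temperature, measured by TR-FRET.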

The target in test [10] is Nuclear receptor ROR-gamma (Homo sapiens) (UniProt P51449). Nature of the test: qHTS assay for small molecule antagonists of the retinoid-related orphan receptor gamma (ROR-gamma) signaling pathway (AID 651802).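 Also: luciferase reporter luminescence driven by ROR response element; % is scaled to controls: 0 for no effect and ±100 for the full control effect; nearly all actives have a fitted effect of over 60% in size.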 The note with it: ROR-gamma antagonist cell reporter assay; series mostly up to 92.2 µM. The method, boiled down: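 Doxycycline-induced reporter activity in engineered CHO cells (TET-inducible ROR, RORE-LUC) was measured by luminescence after 16hr compound exposure at 37C.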

Test [11] is described as follows: MultiTox-Fluor Cytotoxicity Assay - LYMP1-002 - Dead Cells (AID 960).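 Also: 0% = DMSO and 100% = tetraoctylammonium bromide; nearly all actives have a fitted effect of over 60% in size.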 The note with it: LYMP1-002 lymphoblastoid cells, dead-cell protease fluorescence; series mostly up to 46.1 µM. The method, boiled down: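 Concentration-dependent increases in membrane-leaked protease activity are quantified in LYMP1-002 cells after 16 hr treatment; values are normalized against DMSO and tetraoctylammonium bromide (15 uM) controls and AC50 derived by Hill modeling.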

For test [12], the target named is Glucocorticoid receptor (Homo sapiens) (UniProt P04150). As to the kind of experiment: qHTS assay for small molecule agonists of glucocorticoid receptor signaling (AID 588532; active = well fitted curve in the direction sought with a large enough effect in the signal ratio, with a control signal flat; the % refers to the signal ratio;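 also: 100% = dexamethasone at 0.1 µM and 0% = DMSO only wells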). The note with it: HeLa MMTV-bla, beta-lactamase ratio, agonist, 18 h; stronger effect = higher value; percent of dexamethasone control, DMSO zero. In short, it runs like this: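 Stimulation of a glucocorticoid response element-driven beta-lactamase gene was measured in HeLa cells. Responses were scaled between DMSO basal and 0.1 uM dexamethasone, then fitted for half-maximal stimulation.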

Test [13] is described as follows: qHTS assay for small molecule antagonists of peroxisome proliferator-activated receptor delta signaling (AID 588535; active = well fitted inhibition curve with a large enough effect in the signal ratio, with a control signal flat, not every such curve was filed as active; the % refers to the signal ratio;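 as to max response: cells co-treated with a PPAR-delta agonist as stimulator during compound exposure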). The note with it: HEK293T PPARd-UAS-bla, beta-lactamase FRET ratio, 18 h; 460 nm channel. In short, it runs like this: (§1)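 Compounds tested in titration on PPAR-delta-UAS-bla HEK293T cells grown in charcoal/dextran-stripped serum (2%); beta-lactamase activity read via CCF4 emission at 460 and 530 nm.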

Test [14] deals with Peroxisome proliferator-activated receptor delta (Homo sapiens) (UniProt Q03181). Described as above. The note with it: HEK293T PPARd-UAS-bla, beta-lactamase FRET ratio, 18 h; series mostly up to 76.7 µM. The method, boiled down: as §1
Test [15] deals with Peroxisome proliferator-activated receptor gamma (Homo sapiens) (UniProt P37231). As to the kind of experiment: qHTS assay for small molecule antagonists of peroxisome proliferator-activated receptor gamma signaling (AID 588537; active = well fitted inhibition curve with a large enough effect in the signal ratio, with a control signal flat, not every such curve was filed as active; the % refers to the signal ratio;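 also: reporter cells co-stimulated with 50 nM rosiglitazone agonist during compound treatment; % of control where 0% means no effect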). To be noted: HEK293 PPARg-UAS-bla, beta-lactamase ratio, antagonist mode; series mostly up to 76.8 µM. In short, it runs like this:
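HEK293 cells, PPAR-gamma-UAS-bla, 3000/well. Pre-incubation 6-6.5 h, 37 C. Compound titration with rosiglitazone 50 nM final, 16 h. CCF4 dye, 2 h RT, dual-emission fluorescence.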

Test [16] can be described thus: qHTS assay for small molecule activators of the nuclear factor-kappa B (NF-kB) signaling pathway (AID 651749; active = well fitted activation curve with a large enough effect in the signal ratio; the % refers to the signal ratio; also: % of control where 0% means no effect). The note with it: NF-kB-bla ME-180 cells, beta-lactamase FRET ratio, 16 h; stronger effect = higher value. The method, boiled down: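 Beta-lactamase reporter expression, controlled by NF-kB response elements in ME-180 cells, was quantified fluorometrically via FRET disruption; cells at 2,000/well had been incubated with 23 nL test compound for 16 hr.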

The target of test [17] is Glucocorticoid receptor (Homo sapiens) (UniProt P04150). As to the kind of experiment: qHTS assay for small molecule antagonists of glucocorticoid receptor signaling (AID 588533; active = well fitted inhibition curve with a large enough effect in the signal ratio, with a control signal flat, not every such curve was filed as active; the % refers to the signal ratio;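 also: cells stimulated with 2 nM dexamethasone as agonist; % is scaled to controls: 0 for no effect and ±100 for the full control effect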). The note with it: HeLa MMTV-bla, GRE beta-lactamase ratio, antagonist mode, 18 h; series mostly up to 76.8 µM. The method, boiled down:
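Antagonist-mode qHTS: compound titrations added to GRE-bla HeLa cells, then dexamethasone 2 nM final; 18 h, 37 C. CCF4 FRET fluorescence normalized to dexamethasone and DMSO; IC50 from Hill fit.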

Test [18] can be described thus: Cell Viability - HepG2 (AID 433; calls by dose curve;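 also: potency is read from the fitted curve at half-maximal effect; cells exposed to compound for 40 hours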). The note with it: qHTS. The method, boiled down:
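HepG2 hepatocellular carcinoma cells (1500/well) were treated with compounds for 40 h at 37 °C in complete medium; intracellular ATP was read by CellTiter-Glo luminescence. Data were normalized to DMSO and 100 uM tamoxifen, and AC50 came from Hill fits.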

Test [19] in a line: qHTS assay for small molecule agonists of the antioxidant response element (ARE) signaling pathway (AID 651741; active = well fitted activation curve with a large enough effect in the signal ratio; the % refers to the signal ratio; also: potency is read from the fitted curve at half-maximal effect; as to activation: % of control where 0% means no effect). To be noted: HepG2 ARE-bla reporter, beta-lactamase FRET ratio, 16 h; series mostly up to 96 µM. The method, boiled down: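 Beta-lactamase reporter expression driven by the antioxidant response element in HepG2 cells was detected by fluorescence with LiveBLAzer B/G FRET substrate (2 h, room temperature) following 16 h compound treatment at 37 C.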

Test [20] addresses Bile acid receptor (Homo sapiens) (UniProt Q96RI1). As to the kind of experiment: qHTS assay for small molecule agonists of farnesoid X receptor signaling (AID 588527; calls by dose curve;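 also: 0% = vehicle basal and 100% = reference agonist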). To be noted: HEK293T FXR-UAS-bla, beta-lactamase ratio, 16 h; stronger effect = higher value. The method, boiled down: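 Quantitative HTS used FXR-UAS-bla HEK293T cells with 16 h compound incubation at 37 C. EC50 values came from concentration-response curves normalized to chenodeoxycholic acid.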

Where “and” joins values, the source holds several entries; their conditions need not be identical. Equal values may be shown once. Records with an inconclusive call do not appear. Calls of active or inactive are those of the source. Unless noted, calls follow the shape of the dose curve; as a rule, active = well fitted curve in the direction sought with a large enough effect; inconclusive = small, poorly fitted or top-dose-only effect, or another doubt; inactive = no such curve, though single readings can be large; an effect the other way counts as inactive or inconclusive.

Tumor necrosis factor (Homo sapiens), sequence (P01375 whole entry, looked up): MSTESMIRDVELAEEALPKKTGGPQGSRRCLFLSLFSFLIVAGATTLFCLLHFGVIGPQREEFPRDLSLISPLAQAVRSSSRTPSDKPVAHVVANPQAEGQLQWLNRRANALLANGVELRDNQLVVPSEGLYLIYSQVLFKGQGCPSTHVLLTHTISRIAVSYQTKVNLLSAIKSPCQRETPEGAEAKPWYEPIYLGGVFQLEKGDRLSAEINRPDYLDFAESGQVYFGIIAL
Vitamin D3 receptor (Homo sapiens), sequence (P11473 whole entry, looked up): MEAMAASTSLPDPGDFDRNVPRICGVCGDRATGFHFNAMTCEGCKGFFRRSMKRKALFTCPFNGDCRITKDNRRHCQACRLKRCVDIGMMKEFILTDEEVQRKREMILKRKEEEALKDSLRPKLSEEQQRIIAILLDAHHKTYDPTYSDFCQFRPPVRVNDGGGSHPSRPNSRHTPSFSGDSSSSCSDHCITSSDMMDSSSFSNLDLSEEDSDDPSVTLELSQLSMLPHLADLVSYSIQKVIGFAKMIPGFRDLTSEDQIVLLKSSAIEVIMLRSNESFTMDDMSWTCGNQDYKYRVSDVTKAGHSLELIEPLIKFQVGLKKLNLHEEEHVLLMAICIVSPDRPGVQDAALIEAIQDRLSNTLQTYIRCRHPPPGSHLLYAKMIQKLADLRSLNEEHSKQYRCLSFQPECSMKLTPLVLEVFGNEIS
Estrogen receptor (Homo sapiens), sequence (P03372 whole entry, looked up): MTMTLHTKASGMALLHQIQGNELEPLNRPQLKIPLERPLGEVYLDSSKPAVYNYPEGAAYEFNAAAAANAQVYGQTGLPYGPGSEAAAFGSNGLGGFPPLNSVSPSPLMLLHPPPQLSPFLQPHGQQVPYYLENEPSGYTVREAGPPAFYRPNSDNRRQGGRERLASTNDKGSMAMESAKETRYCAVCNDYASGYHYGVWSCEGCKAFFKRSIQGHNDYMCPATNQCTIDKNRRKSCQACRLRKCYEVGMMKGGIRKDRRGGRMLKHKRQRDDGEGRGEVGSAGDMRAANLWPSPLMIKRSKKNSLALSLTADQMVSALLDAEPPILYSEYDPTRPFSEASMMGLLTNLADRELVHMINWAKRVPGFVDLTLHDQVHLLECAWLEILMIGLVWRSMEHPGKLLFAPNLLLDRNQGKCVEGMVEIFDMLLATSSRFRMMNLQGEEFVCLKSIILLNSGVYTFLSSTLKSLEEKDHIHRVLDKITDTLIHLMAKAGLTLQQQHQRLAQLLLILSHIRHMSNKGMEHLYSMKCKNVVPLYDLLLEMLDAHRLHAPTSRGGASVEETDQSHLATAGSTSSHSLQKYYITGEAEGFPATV
Peroxisome proliferator-activated receptor delta (Homo sapiens), sequence (Q03181 whole entry, looked up): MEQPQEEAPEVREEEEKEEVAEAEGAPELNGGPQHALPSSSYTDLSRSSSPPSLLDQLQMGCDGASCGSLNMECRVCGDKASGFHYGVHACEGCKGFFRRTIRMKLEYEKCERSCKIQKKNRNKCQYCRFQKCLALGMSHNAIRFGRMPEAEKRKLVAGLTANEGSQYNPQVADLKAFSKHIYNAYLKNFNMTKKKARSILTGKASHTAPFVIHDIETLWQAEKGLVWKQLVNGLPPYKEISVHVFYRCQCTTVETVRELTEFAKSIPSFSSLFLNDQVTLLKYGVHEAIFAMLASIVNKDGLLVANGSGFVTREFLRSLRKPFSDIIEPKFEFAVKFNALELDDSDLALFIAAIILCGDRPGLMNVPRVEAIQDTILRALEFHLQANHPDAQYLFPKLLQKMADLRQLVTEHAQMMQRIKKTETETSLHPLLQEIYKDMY
Glucocorticoid receptor (Homo sapiens), sequence (P04150 whole entry, looked up): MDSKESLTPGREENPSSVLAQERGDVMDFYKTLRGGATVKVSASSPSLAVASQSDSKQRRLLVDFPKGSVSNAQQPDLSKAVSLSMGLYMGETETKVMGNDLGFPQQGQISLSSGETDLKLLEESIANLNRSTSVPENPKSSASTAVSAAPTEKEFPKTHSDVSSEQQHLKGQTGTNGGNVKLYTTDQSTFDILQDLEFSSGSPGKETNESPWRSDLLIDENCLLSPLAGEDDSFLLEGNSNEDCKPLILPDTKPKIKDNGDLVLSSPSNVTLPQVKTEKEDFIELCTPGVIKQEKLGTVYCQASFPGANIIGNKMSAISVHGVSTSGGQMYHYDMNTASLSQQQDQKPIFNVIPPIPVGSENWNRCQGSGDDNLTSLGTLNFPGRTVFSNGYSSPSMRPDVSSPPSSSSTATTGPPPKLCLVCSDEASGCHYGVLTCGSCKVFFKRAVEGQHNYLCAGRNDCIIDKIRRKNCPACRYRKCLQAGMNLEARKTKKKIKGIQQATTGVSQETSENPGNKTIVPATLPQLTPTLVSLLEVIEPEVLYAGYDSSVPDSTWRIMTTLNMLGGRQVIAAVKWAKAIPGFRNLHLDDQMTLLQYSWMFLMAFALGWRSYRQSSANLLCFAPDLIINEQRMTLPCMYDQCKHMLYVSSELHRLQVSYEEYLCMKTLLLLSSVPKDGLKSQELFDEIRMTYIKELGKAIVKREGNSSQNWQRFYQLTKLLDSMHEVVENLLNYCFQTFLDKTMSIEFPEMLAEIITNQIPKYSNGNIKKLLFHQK
Peroxisome proliferator-activated receptor gamma (Homo sapiens), sequence (P37231 whole entry, looked up): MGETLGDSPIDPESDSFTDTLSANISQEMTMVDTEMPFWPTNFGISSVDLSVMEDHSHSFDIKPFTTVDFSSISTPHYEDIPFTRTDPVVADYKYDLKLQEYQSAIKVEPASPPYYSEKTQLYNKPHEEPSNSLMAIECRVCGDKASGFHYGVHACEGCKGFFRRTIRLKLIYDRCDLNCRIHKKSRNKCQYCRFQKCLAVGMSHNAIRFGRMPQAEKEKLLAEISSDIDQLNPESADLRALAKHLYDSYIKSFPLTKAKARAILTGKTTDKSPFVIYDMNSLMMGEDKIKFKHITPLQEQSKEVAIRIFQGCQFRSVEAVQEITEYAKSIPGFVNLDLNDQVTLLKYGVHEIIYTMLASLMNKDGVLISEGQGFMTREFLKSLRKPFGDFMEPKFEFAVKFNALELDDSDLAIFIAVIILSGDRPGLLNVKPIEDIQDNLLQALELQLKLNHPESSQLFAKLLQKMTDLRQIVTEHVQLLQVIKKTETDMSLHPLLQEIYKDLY
Nuclear receptor ROR-gamma (Homo sapiens), sequence (P51449 whole entry, looked up): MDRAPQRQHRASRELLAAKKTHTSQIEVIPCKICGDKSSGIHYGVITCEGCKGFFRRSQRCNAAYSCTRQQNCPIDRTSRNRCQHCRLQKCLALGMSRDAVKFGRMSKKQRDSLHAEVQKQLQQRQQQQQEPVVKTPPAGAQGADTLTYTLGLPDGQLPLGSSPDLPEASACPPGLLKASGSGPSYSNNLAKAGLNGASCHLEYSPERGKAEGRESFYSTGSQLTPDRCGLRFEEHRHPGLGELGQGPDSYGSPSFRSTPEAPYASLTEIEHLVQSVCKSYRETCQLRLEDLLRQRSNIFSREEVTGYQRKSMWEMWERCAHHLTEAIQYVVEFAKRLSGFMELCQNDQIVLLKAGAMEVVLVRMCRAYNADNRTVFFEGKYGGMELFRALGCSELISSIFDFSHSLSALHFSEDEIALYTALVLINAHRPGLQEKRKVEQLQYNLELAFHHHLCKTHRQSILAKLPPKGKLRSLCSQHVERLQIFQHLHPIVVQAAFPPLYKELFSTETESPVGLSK
Bile acid receptor (Homo sapiens), sequence (Q96RI1 whole entry, looked up): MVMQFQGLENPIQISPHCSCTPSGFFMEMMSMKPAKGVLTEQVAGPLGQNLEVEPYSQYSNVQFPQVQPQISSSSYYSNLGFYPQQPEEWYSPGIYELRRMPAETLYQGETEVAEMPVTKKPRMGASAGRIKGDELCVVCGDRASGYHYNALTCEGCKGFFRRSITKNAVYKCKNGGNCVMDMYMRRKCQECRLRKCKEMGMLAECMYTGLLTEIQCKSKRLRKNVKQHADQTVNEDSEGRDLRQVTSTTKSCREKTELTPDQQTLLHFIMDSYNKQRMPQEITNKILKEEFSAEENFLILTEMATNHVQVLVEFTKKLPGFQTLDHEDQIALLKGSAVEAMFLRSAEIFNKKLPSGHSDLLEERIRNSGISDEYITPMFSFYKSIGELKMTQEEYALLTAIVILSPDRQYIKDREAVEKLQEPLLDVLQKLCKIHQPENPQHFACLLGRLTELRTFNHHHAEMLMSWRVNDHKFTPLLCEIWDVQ

For the compound `Nc1ccc2ccccc2c1`, the Potency in [1] was > 92 µM (inactive). The Potency entry in test [2], in test [3], in [4], in test [5], in [8] and in [10] was “inactive” each time. The outcome in test [6], in test [7] and in test [9] was inactive.
Consider `Cl/C=C/CCl`, for which the Potency in test [1] was > 92 µM (inactive). The Potency entry in [2], in test [3], in [11], in test [4], in [15] and in test [8] was “inactive” throughout. Further, in test [10], the Potency result was “inactive”. Moreover, the activation is 1.37% (inactive) in test [12] and 0.574% (inactive) in test [16]. In addition, the max response in [13] amounted to 5.14%. The result in test [14], in [6], in [7] and in test [9] was inactive.
As for `CCCCCCCCCCCCCl`, in test [1], the Potency was > 92 µM (inactive). Also, the Potency result in test [2], in test [3], in [11], in test [4], in test [5] and in [15] was “inactive” throughout. In addition, the Potency entry in [8] was “inactive”. Besides, the activation in test [12] is 2.7% (inactive). Further, the result in test [17], in test [14], in [6] and in test [7] was inactive. The max response in [13] came out at 10.4%.
`ClCc1ccccn1`: the Potency in test [1] and in test [18] was > 92 µM (inactive) throughout. Moreover, the Potency result in test [3], in [11], in test [4], in [5], in test [15] and in test [19] was “inactive” throughout. The Potency entry in [8] and in [10] was “inactive” in each case. The activation in test [12] was 7.32% (inactive) and 6.72% (inactive). The result in [17], in test [14], in test [6], in [7] and in test [9] was inactive. In addition, the max response in test [13] stood at 3.34%.
As to `Cl/C=C/Cl`, the Potency in test [1] was > 92 µM (inactive). Also, the Potency result in test [2], in test [3], in test [11], in test [4], in test [5] and in [19] was “inactive” each time. Moreover, the Potency entry in test [10] was “inactive”. Further, the activation in [12] was -4.99% (inactive); in [16], -1.04% (inactive). The result in test [17], in test [7] and in [9] was inactive. Besides, the max response in test [13] was -19.1%.
For `c1ccc(P(c2ccccc2)c2ccccc2)cc1`, the Potency in [1] is > 92 µM (inactive); in test [18] it was > 92 µM (inactive); in test [3] it was 25.1 µM (active); in [19], 37.6 µM (active). Besides, the Potency result in test [4], in test [5], in [15], in test [8] and in test [10] was “inactive” in each case. Also, the activation was 1.22% (inactive) in test [12] and -0.914% (inactive) in [16]. The outcome in test [17], in test [14], in test [6], in test [7] and in test [9] was inactive. Moreover, in [13], the max response amounted to 58.2%.
Regarding `CCCCCc1cc(O)cc(O)c1`, the results for the Potency in test [1], in test [18] and in [8] were > 92 µM (inactive), > 92 µM (inactive) and 37.6 µM (active), respectively. Besides, the Potency result in [3] and in test [4] was “inactive” each time. Further, the activation in [20] is 2.26% (inactive). The result in [6], in test [7] and in test [9] was inactive.
